Source: ChEMBL document CHEMBL4513216, “Probing the Open Global Health Chemical Diversity Library for Multistage-Active Starting Points for Next-Generation Antimalarials” (ACS Infect Dis, 2020)
In all, about 69,000 compounds went through this assay and about 8,600 (12%) showed an effect of 50% or more. Shown is part of a subset that was picked to be rich in strong results.

Tested on: Plasmodium berghei
Assay: Screen against P. berghei liver stage (PbLuc), transformed with Luciferase, at 10uM
Format: functional, HepG2
Details: tested at 10 uM

Row | Structure (SMILES) | INHIBITION [%]
1 | c1ccc(N2CCCC3(CCN(Cc4ccsc4)C3)C2)nc1 (centres undefined) | 37.1
2 | CC(C)NC(=O)[C@@H]1CN(C)C[C@]12COc1ccc(F)cc1C2=O | 12.515
3 | Cc1cnn(CCCn2ncc(N3CCC(CN)C3)cc2=O)c1 (centres undefined) | 66.5
4 | Cn1nc(C2CCCN2)c2c(C(=O)NCC(F)(F)F)cc(C3CC3)nc21 (centres undefined) | 28.4
5 | CCS(=O)(=O)N1CCC2(CC1)CN(c1cncnc1)C(=O)CO2 | 14.1
6 | CCN(CC1CCOC1)C(=O)c1ccc(N2CCOCC2)c(F)c1 (centres undefined) | 66.2
7 | CC(=O)N1CCO[C@@H]2CN(Cc3ccccc3Cl)C[C@@H]2C1 | 38.5
8 | COc1ncccc1NC(=O)N(Cc1ccc(C)o1)C1CC1 | 58.2
9 | CC(=O)N1CCCC1c1nc(C)cc(-c2ccc(F)cc2)n1 (centres undefined) | 48.4
10 | CC(NC(=O)NCCCN(C)S(C)(=O)=O)c1cccc(Cl)c1 (centres undefined) | -15.8
11 | CCc1[nH]c2c(CNC(=O)C3CNC(=O)C3)cc(C)cc2c1C (centres undefined) | 25.8
12 | COc1cccc2c3c(c(=O)[nH]c12)CCO3 | 20.9
13 | Cc1n[nH]c(C)c1CCc1n[nH]c(=O)n1Cc1cccs1 | -54.9
14 | CC(C)(C)OC(=O)N1CCCN(Cc2ccon2)c2ccccc21 | 83.6
15 | Cc1cnn(CC2CCN(CC(O)CN3CCC(C)CC3)CC2)c1 (centres undefined) | 30.4
16 | N#Cc1cccc(CN2CCCC2Cn2cccn2)c1 (centres undefined) | -11.4
17 | c1ccc(Cn2cccn2)c(CN2CCC3(CCCNC3)C2)c1 (centres undefined) | 4.87
18 | COc1cc(NCCCSc2nnc(C)s2)ncn1 | 42.1
19 | O=C1CCC(=O)N1c1nn(Cc2cccc(F)c2)cc1Cl | 14.5
20 | Cc1cc(CNC2CCCN(c3cccnn3)C2)no1 (centres undefined) | 11.8
21 | Cc1ccc(-n2cc(CN3CCOCC3)c(-c3cccc(C)c3)n2)cc1 | 56.1
22 | O=C(O)c1cc2c(nc1NCC1CC1)CCN(C1CCOC1)CC2 (centres undefined) | 29.8

Row | Structure (SMILES) | INHIBITION [%]
23 | Cc1cc(NC(=O)c2ccc(F)cc2Cl)n(C)n1 | -23.8
24 | CCOc1ccc(Cl)c(C(=O)N2CCN(c3ccncc3)CC2)n1 | 10
25 | CN(Cc1cnn(C)c1)C1CCN(c2cccc(-c3cscn3)c2)CC1 | 45.6
26 | CC(=O)N(CCc1ccccc1)CC(=O)NC1(C#N)CC1 | -3.39
27 | CCc1nc(NC2CCN(CC(=O)NC3CC3)CC2)c2cnn(C)c2n1 | 21.8
28 | CCn1cc(NC(=O)NCC(C)(C)N2CCc3ccccc3C2)cn1 | -31.8
29 | CN1CCN(CC2CC2)C(=O)c2cnc(N3CCOCC3)nc21 | 26.3
30 | CCCOc1cc(CNC(=O)Nc2ccc(C)cc2)ccn1 | -14.5
31 | CN1C(=O)CC(c2cnn(C)c2)C12CCN(C(=O)c1cccn1C)CC2 (centres undefined) | 26.4
32 | Cc1ccnc(OC[C@@]23CCO[C@@H]2CCN(c2ncccn2)C3)n1 | 23.3
33 | CC(C)N1CCC(NCc2cccnc2N(C)Cc2ccccc2)CC1 | 37.8
34 | CCn1nc(C)c(C(=O)N2C[C@@H](CN(C)CCOC)[C@@H](CO)C2)c1C | 20
35 | Cc1nc(C)c(C(C)NCc2c(C)nn(C)c2N(C)C)s1 (centres undefined) | -15.1
36 | Cc1c(CN2CCC(C(=O)O)(n3ccnc3)CC2)oc2ccccc12 | 15.1
37 | CCCc1cnc(C)nc1N1CCC2(CCCO2)CC1 | 13.1
38 | Fc1cnc(N2CCOCC3(CCCN(c4nncs4)C3)C2)nc1 (centres undefined) | 41.5
39 | CCc1nc(C)c(-c2nccn2CC2CC(=O)N(CC)C2)[nH]1 (centres undefined) | 55.2
40 | CN(Cc1ncc[nH]1)CC(c1cccs1)N1CCOCC1 (centres undefined) | 12.8
41 | CCc1nc(CN2CCCC(NCc3cc(C)no3)C2)no1 (centres undefined) | 29.5
42 | COc1ccccc1OCC(=O)NS(=O)(=O)c1ccc(C)s1 | 25.1
43 | Cn1ncc2c1CCCC2NCc1cccc(OC2CCCC2)c1 (centres undefined) | 50.5
44 | c1cnnc(N2CCCC2CNc2cnc3ccccc3n2)c1 (centres undefined) | 7.08

Row | Structure (SMILES) | INHIBITION [%]
45 | O=C(NCc1ccccc1)N1Cc2nc(COCC3CC3)oc2C1 | 44.2
46 | Cn1nc(C2CN(S(C)(=O)=O)C2)c2nccnc21 | 35.2
47 | Cc1cccc(-n2cnc(Cl)c2CO)c1 | 28
48 | c1ccc(CN2CCN(Cc3cnc(C4CCCCO4)nc3)CC2)cc1 (centres undefined) | 10.9
49 | Cc1ccc(C(=O)N2CC[C@@H]3[C@H]2CCC(=O)N3CC2CC2)o1 | 37.9
50 | CC(=O)N(C)CC(=O)NCC1CCN(c2cc(Cl)ccc2C)C1 (centres undefined) | -23.7
51 | COC[C@@]12CCO[C@@H]1CCN(C(=O)COc1ccccc1OC)C2 | -19.9
52 | COCCN1CCC2(CC1)CN(C(=O)c1ccccc1)CCO2 | 39.5
53 | CC(C)CN1CCCC(c2nc(O)c3cc(F)ccc3n2)C1 (centres undefined) | 20.1
54 | CN1C[C@H]2CC[C@@H](C1)N(Cc1ccccc1OCCN1CCOCC1)C2 | -154
55 | c1ncc2c(n1)CN(CC1CCCCO1)CC2 (centres undefined) | 87.1
56 | COc1ccc2c(c1)nc1n2[C@@H](CNCc2nccs2)COC1 | 8.52
57 | Cc1ccc(-c2ccnc(N3CCC4(CC3)CNC(=O)C4)n2)c(C)n1 | 68.9
58 | COCCCNC(=O)c1cc(C(C)C)nc(N2CCCCCC2)n1 | 37.5
59 | Cc1cc(CNCC2CCCN(C(=O)OC(C)(C)C)C2)no1 (centres undefined) | 39
60 | CCCn1ncc(C2CC(=O)NCc3nc4cc(C)ccn4c32)c1C (centres undefined) | 71.5
61 | Cc1ccccc1Cn1nnc2cc3c(cc2c1=O)OCCO3 | 37.5
62 | COc1ccc(C)cc1C(C(=O)O)N1CCN(Cc2ccccn2)CC1 (centres undefined) | 26.7
63 | CCn1nc2c(cc1=O)CN(Cc1nc(-c3ccsc3)no1)CC2 | 7.7
64 | O=C(c1ccc(-n2cnnc2)nc1)N1CCCC(O)(CO)CC1 (centres undefined) | 8.38
65 | CCN(CC)c1ccc(C2c3c(n[nH]c3C)N=C3COC(=O)C32)cc1 (centres undefined) | 68.1
66 | COCC(C)NC(=O)c1cncc(Br)c1 (centres undefined) | -26.4

Row | Structure (SMILES) | INHIBITION [%]
67 | CC(=O)N1[C@H](Cn2cncn2)C[C@@H]2CN(CC3CC3)CC[C@@H]21 | -1.83
68 | N#CCCN(CCC#N)C(=O)CN(C1CC1)C1CCc2ccccc21 (centres undefined) | -40.5
69 | COC(=O)c1ccc(N2CCN(C(=O)c3ccco3)C(C)C2)cc1 (centres undefined) | -34
70 | O=C1CC(c2cccnc2)c2c(c(C(=O)O)cn2-c2cccc(F)c2)N1 (centres undefined) | -18.3
71 | Cc1nc(CN2CCN(CCOc3ccc(C(C)C)c(C)c3)CC2)no1 | 25.1
72 | CCc1nnsc1C(=O)N1CCCC(n2nc(C)nc2C)C1 (centres undefined) | -10.75
73 | COc1cc(CCC(=O)NC(C)(C)C)ccc1OCC(F)(F)F | -17.4
74 | CCCc1nnc(N2CC[C@](C)(O)[C@H](C)C2)s1 | -50.3
75 | COC(=O)Cn1ccc(=O)c2ccc(OC)cc21 | -20
76 | O=C(CCC(=O)N1CCc2[nH]c3ccccc3c2C1)NCc1ccco1 | 1.41
77 | Cn1nc(C2CCCN(Cc3cccc(F)c3)C2)c2nccnc21 (centres undefined) | 31.3
78 | CC(=O)N1CCC(c2[nH]ncc2S(C)(=O)=O)CC1 | 4.41
79 | CC(C(=O)NCc1cccs1)N1CCN(Cc2nccn2C)CC1 (centres undefined) | 46.4
80 | CN1CCN(C(=O)c2ncn3c2CNS(=O)(=O)c2ccccc2-3)CC1 | 15.3
81 | CCN1CCN(Cc2c(-c3ccco3)[nH]c3ncccc23)CC1 | 29.3
82 | O=C(NCc1cc(F)cc(Br)c1)C1(O)CCSCC1 | -26.2
83 | Cc1ccc(CN2Cc3nnn(C)c3C(COCc3ccccc3)C2)s1 (centres undefined) | 78.7
84 | Cc1ccc(-c2cc(C(=O)NCCN3CCCS3(=O)=O)[nH]n2)cc1 | -8.15
85 | Cc1noc(C(C)C)c1C(=O)NCC(c1cccs1)N(C)C (centres undefined) | 2.3
86 | CC(C(=O)NCc1ccnc(OCC(F)(F)F)c1)n1cncn1 (centres undefined) | -18.2
87 | CC(=O)Nc1ccc(Cl)c(C(=O)N(C)C(C)c2nccs2)c1 (centres undefined) | 61
88 | CSCc1cc(F)ccc1CNC(=O)N1CCC(CO)CC1 | 56.6

Row | Structure (SMILES) | INHIBITION [%]
89 | CCc1nnc(CN2CCCN(C(=O)c3ccccn3)CC2)o1 | -47.6
90 | CN1CCN(c2nsc(-c3ccccc3)c2C#N)CC1 | 33.3
91 | COc1ccc(OCCc2nnc(NC(C)=O)s2)cc1 | 20.9
92 | NCCC(=O)NCC1(O)CCCN(c2ccnc3cccnc23)C1 (centres undefined) | 29.4
93 | CC(C)n1cnc2c1C(C(=O)N1CCCC1)N(CC1CC1)CC2 (centres undefined) | 13.7
94 | CNC(=O)C1(c2cnccn2)CCCN1C(=O)c1ccccc1C (centres undefined) | 30.4
95 | Cc1ccc(NC(=O)Cn2ncc(SCC(N)=O)c(Cl)c2=O)cc1 | 30.5
96 | Cc1nc(C2CCN(C(=O)c3cnc(N(C)C)nc3)CC2)c2sccn12 | -4.82
97 | CN(C)c1ncc(-c2ccc(F)cc2)c(C2CNCCO2)n1 (centres undefined) | 15.1
98 | Cc1nc(CN2C[C@@H]3CN(C(=O)c4ccoc4C)C[C@@H]3C2=O)cs1 | 64.9
99 | CCN(Cc1ccncc1)C1CCN(c2ccccc2)C1=O (centres undefined) | -13.1
100 | CC(C)C1SCC(=O)Nc2c1c(O)nn2C1CCCCC1 (centres undefined) | 74.4
101 | Cc1nc(CN2CCCC2c2noc(C3CC3)n2)nc2ccccc12 (centres undefined) | 80.25
102 | O=C(NCc1cc(-c2ccccc2)no1)NC1CCCCNC1=O (centres undefined) | -24.8
103 | COCCN1C(=O)CCC12CCCN(C(=O)NC(C)C)CC2 (centres undefined) | 18.6
104 | CS(=O)(=O)N1CC[C@H]2[C@H](C[C@@H](Cn3cncn3)N2CC2CC2)C1 | -28.2
105 | O=C(NCCc1cc(F)ccc1F)NCC(O)C1CC1 (centres undefined) | 14.9
106 | CCCc1cnc(C)nc1N1CCC(F)(F)CC1 | -40.6
107 | CCN(C)S(=O)(=O)N(Cc1cscn1)c1ccccc1 | 66.4
108 | Cc1cn2c(n1)C(CNCC1=Cc3cc(Cl)ccc3OC1)CCC2 (centres undefined) | 90.2
109 | CCn1cnnc1C1CCN(C(=O)c2cc(F)ccc2OC)CC1 | 33.3
